CHO-K1 Ca ag = counter-screen for M1 agonists: effect in parental CHO-K1 cells; Fluo-8 calcium fluorescence; scaled to maximal ATP response, vehicle zero; activation, % at 3 µM; actives 0.48% (n = 360,000); AID 602248; in the data active means activation above about 15%;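 further: untransfected CHO-K1 host cells lacking M1 receptor as counterscreen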
CHO-K1 Ca antag = nonselective inhibitor or artifact in parental CHO-K1 cells. actives 0.6% (n = 360,000). AID 602250. ATP-induced calcium, Fluo-8 fluorescence. inhibition, % at 3 µM;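 active means inhibition above a per-plate cutoff, the plate's mean sample inhibition plus 3 SD, cut at about 24% in these data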;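 further: 0% = DMSO plus EC80 ATP and 100% = DMSO alone without ATP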
M1 PAM = positive allosteric modulators of human M1 muscarinic receptor | AID 588819 | actives 0.088% (n = 360,000) | P11229 | CHO-K1 hM1, Fluo-8 calcium fluorescence, ACh EC20; 0% = ACh EC20, 100% = maximal ACh | activation, % at 3 µM; in the data active means activation above about 19%, passing the limit was not always enough
Target sequence (P11229 whole entry, looked up): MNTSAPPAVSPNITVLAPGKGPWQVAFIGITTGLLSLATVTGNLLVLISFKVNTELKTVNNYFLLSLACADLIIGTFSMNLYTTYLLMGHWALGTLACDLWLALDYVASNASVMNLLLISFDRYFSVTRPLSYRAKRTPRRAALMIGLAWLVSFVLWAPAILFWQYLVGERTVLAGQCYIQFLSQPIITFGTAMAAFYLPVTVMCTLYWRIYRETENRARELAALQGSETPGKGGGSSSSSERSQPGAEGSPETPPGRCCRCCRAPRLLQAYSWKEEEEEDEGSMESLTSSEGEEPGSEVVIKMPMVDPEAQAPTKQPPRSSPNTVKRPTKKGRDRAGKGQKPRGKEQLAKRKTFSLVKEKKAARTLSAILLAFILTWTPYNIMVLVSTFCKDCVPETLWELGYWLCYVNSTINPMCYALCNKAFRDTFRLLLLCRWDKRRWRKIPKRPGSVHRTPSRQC
M1 ag = human M1 muscarinic receptor agonism. P11229. CHO-K1 hM1, Fluo-8 calcium fluorescence, agonist mode; 0% DMSO, 100% acetylcholine EC100. activation, % at 3 µM. actives 0.33% (n = 360,000). AID 588814;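 active means activation above the run's mean compound activation plus 3 SD, cut at about 16% in these data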;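 further: peak over basal fluorescence ratio within a 140 s kinetic read after compound addition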
CHRM1 antagonist = human CHRM1 antagonism; P11229; CHO-K1 hM1, Fluo-8 calcium fluorescence, ACh EC80 antagonist; inhibition, % at 3 µM; actives 1.3% (n = 360,000); AID 588852;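 active means percent inhibition above its own plate's cutoff, namely the mean of that plate's compound wells plus 3 SD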;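 further: peak over basal fluorescence ratio during 140 s after agonist addition; 0% = ACh EC80 plus DMSO and 100% = DMSO alone without agonist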
CHO-K1 Ca PAM = counter-screen for M1 PAMs: effect in parental CHO-K1 cells; ATP EC20, Fluo-8 calcium fluorescence; 0% at ATP EC20, 100% at ATP max; AID 602247; actives 0.02% (n = 360,000); activation, % at 3 µM;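 active means activation above the run cutoff, the mean activation of all test compounds plus 3 SD, cut at about 40% in these data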;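 further: peak over basal fluorescence ratio in a 140 s read after ATP addition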
* hit, by the source's call; / = not tested or not shown. The list is not random: actives were taken first. Their share in the collection is about 2.3%.

SMILES | CHO-K1 Ca ag | CHO-K1 Ca antag | M1 PAM | M1 ag | CHRM1 antagonist | CHO-K1 Ca PAM
CCn1c(SCC(=O)NCc2ccc(F)cc2)nc2c(c1=O)SC(C)C2 (centres undefined) | 0.2 | 14.1 | 3.6 | 0.3 | 7.1 | -4.4
Cc1cc(NC(=O)CCC(=O)N(CC(=O)NC2CCCC2)Cc2ccccc2Cl)no1 | -1.0 | 48.0* | 3.2 | -3.3 | -3.4 | -2.0
Nc1nc(N2CCCCC2)nc2ccccc12 | -0.2 | 10.4 | -10.3 | -4.5 | 25.8 | -6.7
O=C(NP(=O)(N1CCCC1)N1CCCC1)C1=C(N2CCOCC2)/C(=C/c2cccc([N+](=O)[O-])c2)CC1 | 17.2* | 6.8 | 2.9 | -5.9 | -3.5 | 8.1
COc1ccccc1CN(C)C[C@H]1OCc2cnnn2CCCC(=O)N([C@@H](C)CO)C[C@@H]1C | 0.5 | -0.7 | -34.2 | -10.9 | 102.5* | 14.1
Cc1ccsc1CN(C)C(=O)CN1C(=O)NC2(CCCCC2C)C1=O (centres undefined) | 3.2 | -7.6 | 2.5 | -5.0 | 5.0 | 6.1
N#CC1(Nc2ccc(S(N)(=O)=O)cc2)CCCC1 | 0.1 | -13.8 | 8.3 | -0.5 | -17.0 | 23.1
O=c1[nH]c(/C=C\c2cccc(Cl)c2)nc(O)c1[N+](=O)[O-] | -0.6 | 9.2 | -0.4 | -2.0 | -5.0 | -9.9
CN(C)CCCN1c2ccc(O)cc2Sc2ccc(Cl)cc21 | 3.6 | -2.2 | -30.7 | -4.1 | 99.8* | 1.0
CC(=O)NC(c1ccccc1)c1nc(-c2cccc(CO)c2)cs1 (centres undefined) | -0.2 | 3.0 | -2.4 | -1.9 | 2.2 | 1.8
OC[C@@H]1CN(Cc2ccc(-c3ccccc3)cc2)C[C@H](n2cnc3c(N4CCCC4)ncnc32)O1 | 5.8 | 3.0 | 5.2 | 3.4 | -8.1 | 11.6
Cc1ccc2cc(S(=O)(=O)NCCCN3CCOCC3)ccc2c1 | 18.8* | -0.6 | 8.2 | -12.1 | 4.2 | 22.7
C[C@@H]1CN([C@@H](C)CO)C(=O)CCCn2nncc2CO[C@H]1CN(C)Cc1ccc(Oc2ccccc2)cc1 | 0.2 | -2.6 | -29.3 | -11.5 | 39.6* | 3.3
CCc1n[nH]c(=S)n1/N=C/c1c(O)ccc2ccccc12 | 0.4 | -1.5 | 21.9 | 3.7 | -27.7 | 7.3
COCc1cccc(C(=O)NC(c2ccccc2)c2ccccc2)c1 | 0.3 | -15.0 | 9.3 | -3.0 | -10.8 | 17.3
CC1(C(=O)O)CCC(C(=O)Nc2ccc(OC(F)(F)Cl)cc2)C1(C)C (centres undefined) | 1.1 | -9.7 | 20.1 | 0.9 | -19.8 | -6.6
COCC(C)NC(=O)CSc1nc2ccccc2c(=O)n1CCc1ccc(S(N)(=O)=O)cc1 (centres undefined) | 6.1 | 6.8 | -11.5 | -1.3 | 29.7* | -19.7
c1ccc(CC[C@@H]2CC[C@@H](CCc3ccccc3)N2)cc1 | 3.7 | -12.3 | -27.2 | -14.0 | 32.1* | 17.9
O=C(NCCCSc1ccccc1)c1cc(Br)ccc1O | 10.7 | 16.5 | -11.8 | 1.9 | 30.8* | -1.6
CCn1ccnc1CN1CCC(CO)(CCOc2ccccc2)CC1 | 0.1 | 5.7 | -8.6 | -13.2 | 0.6 | -4.5
CCN1C(=O)c2ccccc2S(=O)(=O)c2ccc(C(=O)N3CCOCC3)cc21 | 0.7 | -2.7 | 9.1 | -11.4 | -20.0 | 14.8
CCCCn1cnc2c(SCc3ccc(Br)cc3)nc(N)nc21 | 0.5 | -12.0 | -5.5 | 1.0 | 1.8 | 22.1
CCc1ccc2[nH]c(O)c(N=Nc3nc(-c4ccccc4)cs3)c2c1 | 1.1 | -13.8 | -2.7 | 19.7* | 6.6 | 25.9
COc1cc(OC)c(N2CC(C(=O)NCCC3=CCCCC3)CC2=O)cc1Cl (centres undefined) | 0.5 | -14.8 | -1.9 | -2.2 | -0.1 | 1.5
COc1ccc(C2C=C(c3ccc(Br)cc3)Nc3nc(N4C(=O)CCC4=O)nn32)cc1 (centres undefined) | -0.4 | 32.8* | -1.1 | -1.1 | 9.3 | -7.3
SMILES | CHO-K1 Ca ag | CHO-K1 Ca antag | M1 PAM | M1 ag | CHRM1 antagonist | CHO-K1 Ca PAM
CCCC(=O)Nc1ccc2c(c1)nc(CCN1CCN(c3ccccn3)CC1)n2C | 0.1 | 8.4 | -20.8 | -7.2 | 25.5 | -9.9
CCCOc1ccc(C(=O)NC(=S)NNC(=O)c2c(-c3ccccc3)noc2C)cc1 | 32.7* | 11.9 | -23.2 | 96.9* | 62.1* | -32.3
CC1CCCN(C(=O)c2ccc3ncsc3c2)C1 (centres undefined) | 0.2 | 14.6 | 6.4 | -0.7 | -8.0 | -24.1
O=C(COc1ccccc1Cl)NC1CC1 | 1.5 | -6.2 | 6.7 | -2.5 | -3.8 | 18.5
CCOC(=O)C(=O)C1=C(N2CCOCC2)/C(=C\c2cccc([N+](=O)[O-])c2)CC1 | 0.2 | -6.8 | 2.2 | -4.3 | -8.8 | 14.3
O=C(COC(=O)c1cc(S(=O)(=O)N2CCOCC2)ccc1F)NCc1ccc2c(c1)OCO2 | 0.4 | -14.0 | 2.7 | -2.0 | -11.2 | 8.8
COc1ccc(N2CCN(C(=O)c3cc(-c4cc(OC)ccc4OC)nc4ccccc34)CC2)cc1 | 7.4 | -9.2 | -5.9 | 0.2 | 23.9 | -0.1
COc1ccc(C(=O)OCC(=O)Nc2ccc3c(c2)OCO3)cc1S(=O)(=O)N1CCOCC1 | 1.1 | 1.0 | 2.6 | -2.6 | 1.8 | -4.4
CN(C)CCCn1c(SCC(=O)N2c3ccccc3Sc3ccccc32)nc2ccccc2c1=O | 0.0 | -10.9 | -27.2 | -14.9 | 38.7* | 31.1
Cc1cc2n(n1)C(c1sccc1C)Nc1c(C)cccc1-2 (centres undefined) | 0.4 | 24.8* | 11.6 | -0.3 | 1.9 | -6.4
Cc1cc(C)c(C(=O)CSc2n[nH]c(-c3ccncc3)n2)c(C)c1 | 18.3* | 7.9 | -6.1 | -3.4 | 7.0 | 1.2
CCNc1nc(Oc2ccc(=O)n(-c3ccccc3)n2)nc(N(C)C)n1 | -0.1 | -8.2 | 8.9 | -3.0 | -11.1 | 19.4
COC(=O)c1ccc(-c2noc(CN3CCCCC3c3nccn3C)n2)cc1 (centres undefined) | -0.1 | 2.0 | -34.3 | -13.7 | 35.3* | -1.3
O=C(Nc1ccc(N2CCN(C(=O)c3ccccc3)CC2)c(Cl)c1)c1ccc(Br)o1 | 6.6 | -14.8 | -5.5 | -1.7 | 8.5 | -8.6
CCN(CC)CCSc1nnc(Nc2ccccc2)n1-c1ccccc1 | -0.1 | 3.8 | -36.2 | -14.4 | 95.6* | 1.4
c1ccc(-c2ccccc2OCCN2CCCC2)cc1 | -0.1 | 18.4 | -28.6 | -11.2 | 67.6* | -23.5
O=c1c2ccccc2nc(SCc2ccc([N+](=O)[O-])cc2)n1-c1ccccc1 | -0.3 | 1.1 | 22.9* | -3.3 | 12.1 | -0.4
CCOC(=O)COc1ccc(S(=O)(=O)NCc2ccncc2)cc1 | 12.7 | 12.1 | -11.0 | 3.2 | 18.7* | -7.1
c1ccc(-c2csc3ncnc(NCc4ccccn4)c23)cc1 | 13.1 | 4.5 | -19.4 | 0.8 | 42.9* | 9.7
CCCCn1nnnc1C(c1ccnc2ccccc12)N1CCN(C/C=C/c2ccccc2)CC1 (centres undefined) | 0.4 | -8.9 | -27.0 | -6.5 | 79.9* | -4.8
COc1ccc(-c2noc(N3CCC(C(=O)NCCCN4CCC(C)CC4)CC3)n2)cc1 | 2.1 | -22.4 | -21.2 | -11.8 | 32.0* | 17.2
